L3MBTL1 block = qHTS Assay for the Inhibitors of L3MBTL1; Lethal(3)malignant brain tumor-like protein 1 (Homo sapiens), Q9Y468; AlphaScreen L3MBTL1–H3K9me1 peptide binding; Potency, µM (doses to about 57.1 µM), for inactives: at the top dose activity, negative = inhibition, usual class: inhibitors; 230,000 compounds, 0.66% hits; AID 485360, 2010; further: on the % scale 0 is the no-effect control and ±100 the full control effect; nearly all actives have a fitted effect of over 60% in size
Target sequence (Q9Y468 whole entry, looked up): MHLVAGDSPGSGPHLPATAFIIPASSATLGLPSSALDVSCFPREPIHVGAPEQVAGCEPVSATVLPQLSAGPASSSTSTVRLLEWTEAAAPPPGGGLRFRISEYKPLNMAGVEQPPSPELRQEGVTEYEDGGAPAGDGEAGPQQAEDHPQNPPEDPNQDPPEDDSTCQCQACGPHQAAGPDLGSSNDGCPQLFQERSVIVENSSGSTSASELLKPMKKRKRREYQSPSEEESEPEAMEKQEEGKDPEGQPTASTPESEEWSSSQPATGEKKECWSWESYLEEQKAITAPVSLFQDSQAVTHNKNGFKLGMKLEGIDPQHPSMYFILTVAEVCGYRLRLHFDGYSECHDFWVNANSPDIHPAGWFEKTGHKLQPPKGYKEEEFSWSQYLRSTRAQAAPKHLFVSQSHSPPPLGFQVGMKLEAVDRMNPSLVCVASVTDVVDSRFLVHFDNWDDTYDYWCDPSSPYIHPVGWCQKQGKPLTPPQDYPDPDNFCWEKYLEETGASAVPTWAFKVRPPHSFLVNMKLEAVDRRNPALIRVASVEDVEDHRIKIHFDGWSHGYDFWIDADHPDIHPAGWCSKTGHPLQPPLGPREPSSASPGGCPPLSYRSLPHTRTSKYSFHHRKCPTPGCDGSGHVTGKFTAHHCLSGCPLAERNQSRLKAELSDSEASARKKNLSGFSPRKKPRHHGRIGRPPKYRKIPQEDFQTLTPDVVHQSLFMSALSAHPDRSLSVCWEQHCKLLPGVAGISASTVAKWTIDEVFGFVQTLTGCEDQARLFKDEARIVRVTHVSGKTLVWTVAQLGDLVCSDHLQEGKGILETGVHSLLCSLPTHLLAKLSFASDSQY
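AlphaScreen assay: L3MBTL1 (50 nM final) was preincubated 30 min at room temperature with biotinylated H3(1-15)K9me1 peptide (75 nM final), then 30 min with library compounds; streptavidin donor and nickel chelate acceptor beads (10 ug/mL final) added, 30 min dark.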
JMJD2A Tudor = qHTS Assay for Inhibitors of JMJD2A-Tudor Domain. AlphaScreen JMJD2A-Tudor / H3K4me3 peptide binding. Potency, µM (highest dose often 114 µM), for the others: at the highest dose activity change, negative = inhibition, most hits filed as inhibitors. 390,000 compounds, 4.4% hits; further: on the % scale 0 is the no-effect control and ±100 the full control effect; nearly all actives have a fitted effect of over 50% in size
BAZ2B block = qHTS Assay for Inhibitors of BAZ2B. AlphaScreen BAZ2B-H3K14Ac peptide displacement. Bromodomain adjacent to zinc finger domain protein 2B (Homo sapiens), Q9UIF8. Potency, µM (series often up to 114 µM), without a hit: top-dose activity change, negative = inhibition, usual class: inhibitors. AID 504333, 2011. 360,000 compounds, 4.4% hits; further: on the % scale 0 is the no-effect control and ±100 the full control effect; nearly all actives have a fitted effect of over 60% in size
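BAZ2B 50 nM plus b-H3(5-23)K14Ac 50 nM, PBS pH 7.4/0.01% Tween-20, 30 min RT; compound added (max 110 uM), 30 min RT; streptavidin donor/Ni-chelate acceptor beads 10 ug/mL final, 20 min dark; AlphaScreen read.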
G9a block = qHTS Assay for Inhibitors of Histone Lysine Methyltransferase G9a. Histone-lysine N-methyltransferase EHMT2 (Homo sapiens), Q96KQ7. G9a H3K9 monomethylation, AlphaScreen, 2 h. Potency, µM (top dose mostly 102 µM), inactives show at the highest dose activity, negative = inhibition, hits mostly inhibitors. 350,000 compounds, 8.8% hits; further: on the % scale 0 is the no-effect control and ±100 the full control effect; nearly all actives have a fitted effect of over 75% in size
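Enzyme 20 nM + cpd, 15 min RT; add b-H3K9 pep 500 nM / SAM 20 uM; 2 h RT; anti-H3K9me1 Ab 0.5 ug/mL + SA donor / anti-rabbit acceptor beads 20 ug/mL each, 10 min; AlphaScreen read.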
HP1b chromo inh = HTS for Inhibitors of HP1-beta Chromodomain Interactions with Methylated Histone Tails. Chromobox protein homolog 1 (Homo sapiens), P83916. AlphaScreen HP1-beta / biotin-H3K9me3 peptide binding. Potency, µM (top dose mostly 114 µM), for inactives: at the highest dose activity change, negative = inhibition, actives largely listed as inhibitors. 390,000 compounds, 0.56% hits; further: nearly all actives have a fitted effect of over 70% in size
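Compound inhibition of the preformed complex between 50 nM HP1-beta and 50 nM biotinylated H3K9me3 peptide was read by AlphaScreen. Buffer was PBS pH 7.4 with 0.01% Tween-20. Incubations ran 30 min at room temperature, with 10 ug/mL donor/acceptor beads.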
Active calls of the source: *; ? = inconclusive; / = no result shown; [ ] = remark or other dose. A selection: hits, their analogues and other compounds. The true share with any hit is near 11%. The call rests on the fitted dose curve; in most records, active means well fitted inhibition curve with a large enough effect; inconclusive means small, poorly fitted or top-dose-only effect; inactive means no such curve, though single readings can be large or run the other way. Potency means the concentration at half of the fitted maximal effect.

SMILES	L3MBTL1 block	JMJD2A Tudor	BAZ2B block	G9a block	HP1b chromo inh
Cc1ccc(S(=O)(=O)N/N=C/c2ccccc2F)cc1[N+](=O)[O-]	/	-25%	?	11µM*	21%
Cc1cc(C)cc(NC(=O)Nc2cnccn2)c1	/	-5%	-5%	/	31%
CCCN(CCC)c1cc(C)nc2nc(-c3ccc(Cl)cc3)nn12	/	-5%	0%	5%[59 µM]	33%
O=C(NC1CCCCC1)c1sc(=S)n2c1[nH]c(=O)c1ccccc12	-3%	56µM*	?	/	?
Cc1cc(C)n(-c2nc3ccccc3nc2Nc2cccc(C(F)(F)F)c2)n1	/	90%	28%	74%[59 µM]	228%
Cc1ccc(CSc2nc3nc(C)cc(C)n3n2)cc1	4%	-9%	5%	/	40%
COc1ccccc1N1CCN(C(=O)c2nc(-c3ccc(C)cc3)n3c2CCCCC3)CC1	/	-30%	-19%	?	-1%
CCOc1ccc(NC(=O)CN(C)C(=O)c2cc([N+](=O)[O-])ccc2N2CCCCC2)cc1OCC	-11%	-34%	-12%	2.2µM*	-23%
COc1ccc(CCNCC(=O)Nc2ccc(C)c(S(=O)(=O)N(C)C)c2)cc1OC	-12%	?	22µM*	22µM*	-20%
Cc1cc(C(=O)N/N=C/c2c(C)[nH]n(-c3ccccc3)c2=O)n[nH]1	/	50µM*	28µM*	-7%	36%
O=C(CSc1cnc2ccccc2n1)c1ccc(F)cc1	-6%	3%	9%	7.1µM*	42%
Cc1cc(C)nc(SCCCNCc2ccccc2)n1	/	-15%	-38%	50µM*	28%
COC(=O)CCC(=O)OC1(C)C(=O)C2=CN(c3ccc(OC)cc3)C(c3ccc(OC)cc3)=CC2=C(Br)C1=O (configuration not stated)	/	40µM*	/	/	?
O=C(O)c1cc(S(=O)(=O)Nc2cc(Cl)ccc2Oc2ccccc2)ccc1O	1%	-35%	-33%	16µM*	10%
CCCCOc1ccccc1C1CC(=O)Nc2ccc3ccccc3c21 (configuration not stated)	/	-29%	?	-39%[59 µM]	24%
COc1cc(-c2nnc(SCC(=O)NC3CCS(=O)(=O)C3)o2)cc(OC)c1OC (configuration not stated)	7%	-2%	-2%	-4%	35%
O=C(c1ccccc1)c1ccc2n1CC[C@H]2C(=O)O	/	/	/	16%[21.5 µM]	/
NC(=O)CC(NC(=O)c1ccccc1)c1ccc(N2CCCCCCC2)c([N+](=O)[O-])c1 (configuration not stated)	-7%	-35%	?	45µM*	9%
O=C(O)COc1ccc(S(=O)(=O)N2CCCC2)cc1	2%	3%	7%	?	40%
COc1ccc(N2C(=O)CC(N(C)CCc3ccc(OC)c(OC)c3)C2=O)cc1 (configuration not stated)	3%	-14%	-3%	/	35%
Cn1c(C(=O)NCc2cccc(F)c2)cc2cc(S(=O)(=O)N3CCCCC3)ccc21	/	-20%	-11%	11%[59 µM]	24%[57 µM]
CN(C(=O)CC1C(=O)NCCN1Cc1cccc(F)c1F)C1CC(C)(C)NC(C)(C)C1 (configuration not stated)	/	-8%	-4%	33%	8%
Cc1c(CN2CCCCC2)c(O)n(CCCO)c(=O)c1C#N	-12%	-17%	-8%	45µM*	23%
CCOC(=O)C1=C(C)Nc2ccc(C)cc2S1	-8%	-25%	50µM*	?	?
Cc1ccccc1-n1nc(CO)c(C(=O)NCc2cccs2)n1	/	-3%	0%	-3%[59 µM]	19%
O=C1CN(C(=O)CNCc2ccccc2)c2ccccc2N1	1%	3.5µM*	50µM*	35µM*	?

Assay outcomes from PubChem.
